# In PubChem BioAssay:
# Inconclusive results are not listed. The source made the active and inactive calls.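 Rule for the calls, unless noted: active = viability at or below 27.92% in each of two runs, the all-compound median minus 4 SD; inconclusive = no clear call, values can overlap the other calls; inactive = the rest.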
# Assays:
# [1] = S. cerevisiae growth inhibition in permissive medium (OD615), pilot counter-assay for S. cerevisiae lifespan shortening project, permissive growth control (AID 705;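 active = growth inhibition above 25% in both replicates, a cutoff set 3 SD above the mean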); settings: OD615, 24 h, at 10 µM, stronger effect = higher value
# [2] = S. cerevisiae growth inhibition in restrictive medium, OD615, pilot screen, restrictive growth control, yeast lifespan reduction project (AID 706;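 active = growth inhibition above a set limit, 3 SD over mean compound inhibition, in both replicates, cut at about 43% in these data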;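 note: modified DeaD lifespan yeast strain shifted to restrictive glucose medium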); settings: OD615, 48 h, at 10 µM, stronger effect = higher value
# [3] = doxorubicin toxicity protection in MRP-1 cells – H69AR cells, CellTiter-Glo, duplicate, MRP-1 activator project, pilot screen (AID 807;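 active = viability increase at or above a cutoff of the median across tested compounds plus 3 SD, cut at about 8.5% in these data, passing the limit was not always enough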;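 note: compound pretreatment 18-22 h then 72 h combined with doxorubicin; 0% = doxorubicin alone and 100% = vehicle without doxorubicin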); settings: H69AR viability with doxorubicin, CellTiter-Glo luminescence; at 10 µM; stronger effect = higher value
# [4] = viability of HCT116 without oncogenic beta-catenin – human colon tumor cells, pilot screen (AID 823;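 active = cell viability at or below a set limit in both duplicate runs, the limit being the all-compound median minus 4 SD, cut at about 23% in these data, passing the limit was not always enough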;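 note: 0% = wells killed by 20 µM Hyamine and 100% = untreated DMSO cell wells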); settings: HCT116 beta-catenin knockout viability, CellTiter-Glo, 60 h; at 10 µM; stronger effect = lower value
# [5] = viability of PTEN-null HCT116 cells – cell-based, HCT116 clonal line, CellTiter-Glo, pilot screen (AID 824); settings: HCT116 PTEN-deleted viability, 60 h, at 10 µM, stronger effect = lower value;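 note: 0% = 20 µM Hyamine control and 100% = vehicle cell control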
# [6] = RAM pathway blockade in budding yeast – dse1pr::URA3 reporter, 5-FOA selection, pilot screen (AID 869;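 active = inhibition over a set limit, the all-compound mean plus 3 SD, in both replicate runs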;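 note: 0% = DMSO wells with no growth and 100% = 10 µM 1-NA-PP1 with full growth; RAM network block rescues cells from 5-FOA so hits raise OD615 growth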); settings: S. cerevisiae dse1pr::URA3 5-FOA growth, OD615, 2 d; at 10 µM; stronger effect = higher value; strain carries analog-sensitive mutant Cbk1 kinase
# [7] = H69AR cell proliferation blockers – human, duplicate replicates, primary screen (AID 580;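 active = viability at or under a set limit in both replicates, limit being median viability minus 3 SD, cut at about 48% in these data, passing the limit was not always enough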;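 note: 100% = mean luminescence of untreated wells and 0% = no signal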); settings: H69AR lung tumor cells viability, ATP luminescence, 72 h; at 10 µM; stronger effect = lower value
# [8] = MRP1 drug-resistance reversers in H69AR cells – cell-based, doxorubicin co-treatment, pilot screen (AID 601;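 active = viability loss from added drug above about 55%, and viability with drug at most 40%, in both replicates, limit read from the data, passing the limit was not always enough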); settings: CellTiter-Glo, 72 h, at 10 µM; for differential viability (reversal): stronger effect = higher value
# [9] = yeast transport mutant growth inhibition pilot in 384-well plates, post-Golgi transport modulator project (AID 636; in the data active = inhibition above about 31%); settings: absorbance 615 nm, about 18 h, stronger effect = higher value
# [10] = growth suppression of yeast trafficking mutant, preliminary HTS, modulators of trafficking downstream of Golgi apparatus project, 1536-format plate, OD 615 nm (AID 637; in the data active = inhibition above about 30%); settings: yeast transport mutant growth, absorbance 615 nm, 18 h; stronger effect = higher value
# [11] = H69AR cells + 2 uM doxorubicin, measured here: viability with 2 uM doxorubicin, stronger effect = lower value
# [12] = H69AR cells, compound alone cytotoxicity
compound,measurement,setting,value
CC1CCN(c2nc3c(c(=O)[nH]c(=O)n3C)n2CCCc2ccccc2)CC1,growth inhibition,[1],-15.8% (inactive)
same,growth inhibition,[2],-41.8% (inactive)
same,viability increase,[3],-3.5% (inactive)
same,viability,[4],79.9% (inactive)
same,viability,[5],72.9% (inactive)
same,inhibition,[6],1.45% (inactive)
CCn1c(=N)n(CC(O)COc2cccc(C)c2)c2ccccc21 (stereo unspecified),viability,[7],69.9% (inactive)
same,differential viability (reversal),[8]; H69AR cells + 2 uM doxorubicin,-2.36% (inactive)
same,viability,[8]; [11],72.3%
same,viability,[8]; [12],69.9%
same,inhibition,[9],3.55% (inactive)
same,inhibition,[10],-5.08% (inactive)
CCOc1ccccc1C(=O)Nc1ccc2nc(N3CCN(c4ncccn4)CC3)cc(C)c2c1,growth inhibition,[1],5.8% (inactive)
same,growth inhibition,[2],-4.81% (inactive)
same,viability increase,[3],-7.45% (inactive)
same,viability,[4],4.33% (active)
same,viability,[5],2.14% (active)
O=C(O)c1ccc(CSc2nnc(COc3ccc(Cl)cc3Cl)o2)cc1,growth inhibition,[1],10.6% (inactive)
same,growth inhibition,[2],20.2% (inactive)
same,viability increase,[3],2.94% (inactive)
same,viability,[4],103% (inactive)
same,viability,[5],94.1% (inactive)
same,inhibition,[6],1.22% (inactive)
Cc1ccc(-c2nc(C(=O)NC3CCCCCC3)no2)cc1,growth inhibition,[1],-6.78% (inactive)
same,growth inhibition,[2],5.45% (inactive)
same,viability increase,[3],4.07% (inactive)
same,viability,[4],103% (inactive)
same,viability,[5],104% (inactive)
same,inhibition,[6],-0.1% (inactive)
O=C(CSc1nnnn1-c1ccccc1)Nc1nsc(-c2ccc(Cl)cc2)n1,differential viability (reversal),[8]; H69AR cells + 2 uM doxorubicin,-0.79% (inactive)
same,viability,[8]; [11],54.8%
same,viability,[8]; [12],54%
same,inhibition,[9],0.39% (inactive)
same,inhibition,[10],3.33% (inactive)
Cc1ccc(CNC(=O)CS(=O)Cc2nc(-c3ccccc3C)oc2C)cc1 (stereo unspecified),growth inhibition,[1],-3.71% (inactive)
same,growth inhibition,[2],1.06% (inactive)
same,viability increase,[3],0.04% (inactive)
same,viability,[4],90.3% (inactive)
same,viability,[5],98.4% (inactive)
same,inhibition,[6],1.06% (inactive)
C(#Cc1ccccc1)CN1CCN(c2ccccn2)CC1,growth inhibition,[1],-7.33% (inactive)
same,growth inhibition,[2],-2.65% (inactive)
same,viability increase,[3],-1.2% (inactive)
same,viability,[4],98.3% (inactive)
same,viability,[5],91.9% (inactive)
CN(C)c1ccc(CN(C)C2CCCCC2)cc1,growth inhibition,[1],2.59% (inactive)
same,growth inhibition,[2],-6.2% (inactive)
same,viability increase,[3],-1.65% (inactive)
same,viability,[4],93.1% (inactive)
same,viability,[5],89.7% (inactive)
same,inhibition,[6],1.46% (inactive)
CCc1ccccc1S(=O)(=O)Cc1ccc(C(=O)N2CCN(c3ccccc3OC)CC2)o1,growth inhibition,[1],-12.5% (inactive)
same,growth inhibition,[2],-21.1% (inactive)
same,viability increase,[3],-2.86% (inactive)
same,viability,[4],37% (inactive)
same,viability,[5],43.5% (inactive)
same,inhibition,[6],1.31% (inactive)
CC1CCN(c2nc(-c3ccccc3)cc(C(F)(F)F)n2)CC1,growth inhibition,[1],-10.7% (inactive)
same,growth inhibition,[2],-11% (inactive)
same,viability increase,[3],-1.76% (inactive)
same,viability,[4],88.1% (inactive)
same,viability,[5],90.6% (inactive)
same,inhibition,[6],2.21% (inactive)
CCn1c(C(C)NC(=O)c2cccc(C)c2)nc2ccccc21 (stereo unspecified),growth inhibition,[1],-8.83% (inactive)
same,growth inhibition,[2],5.38% (inactive)
same,viability increase,[3],-2.68% (inactive)
same,viability,[4],102% (inactive)
same,viability,[5],95.6% (inactive)
same,inhibition,[6],2.54% (inactive)
COc1ccccc1N1CCN(C(=O)c2cc3c(-c4ccc(Cl)cc4)nn(C)c3s2)CC1,growth inhibition,[1],-1.53% (inactive)
same,growth inhibition,[2],13.8% (inactive)
same,viability increase,[3],-4.63% (inactive)
same,viability,[4],60.8% (inactive)
same,viability,[5],47.9% (inactive)
same,inhibition,[6],2.8% (inactive)
COc1ccc(OC)c(NC(=O)C2CCC(CNc3c(N4CCC(C)CC4)c(=O)c3=O)CC2)c1 (stereo unspecified),growth inhibition,[1],-5.59% (inactive)
same,growth inhibition,[2],-11.5% (inactive)
same,viability increase,[3],-4.93% (inactive)
same,viability,[4],70.8% (inactive)
same,viability,[5],70.1% (inactive)
same,inhibition,[6],0.96% (inactive)
CN(Cc1ccccc1)c1oc(COc2ccccc2F)nc1C#N,growth inhibition,[1],-1.62% (inactive)
same,growth inhibition,[2],-8.97% (inactive)
same,viability increase,[3],2.94% (inactive)
same,viability,[4],80.2% (inactive)
same,viability,[5],80.9% (inactive)
same,inhibition,[6],1.07% (inactive)
COc1ccc(OC)c(NC(=O)C2COc3ccccc3O2)c1 (stereo unspecified),growth inhibition,[1],-10.5% (inactive)
same,growth inhibition,[2],-6.21% (inactive)
same,viability increase,[3],-2.23% (inactive)
same,viability,[4],82.7% (inactive)
same,viability,[5],80.3% (inactive)
same,inhibition,[6],0.25% (inactive)
CC[C@@H]1C(=O)OC[C@@H]1Cc1cncn1C,inhibition,[9],-3.12% (inactive)
same,inhibition,[10],-5.5% (inactive)
Cc1cccc(-c2noc(CN(C(=O)c3c(-c4ccccc4Cl)noc3C)C(C)C)n2)c1,growth inhibition,[1],-13.9% (inactive)
same,growth inhibition,[2],-13% (inactive)
same,viability increase,[3],-3.28% (inactive)
same,viability,[4],44.3% (inactive)
same,viability,[5],49.4% (inactive)
same,inhibition,[6],0.585% (inactive)
